According to PubChem BioAssay (NCATS):
Several values for one entry are separate records, joined by “and”; a condition that tells them apart may be missing. Equal entries are not always repeated. Inconclusive results are not listed. Where a structure was tested more than once in an assay, its records may differ in their call. Activity calls are given as the source filed them. The call rests on the fitted dose curve; in most records, active means well fitted inhibition curve with a large enough effect; inconclusive means small, poorly fitted or top-dose-only effect; inactive means flat fitted curve, though single readings scatter.

What was measured:
CRL-7250 = normal cell line; assay: Cytotoxic Profiling of Annotated Libraries Using Quantitative High-Throughput Screening (AID 1296008); details: Five cell lines viability, CellTiter-Glo ATP luminescence, 48-72 h; max response: active compounds read low
Outline: (§1)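 Cytotoxicity was measured as CellTiter-Glo ATP luminescence, read after 10 min at room temperature. Compound treatment of the cells lasted 48 or 72 hr at 37 degrees Celsius in a qHTS format.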

HEK293 = assay: as above; details: Five cell lines viability, CellTiter-Glo ATP luminescence, 48-72 h; max response: active compounds read low
Outline: as §1

HaCat [1] = assay: as above; details: Five cell lines viability, CellTiter-Glo ATP luminescence, 48-72 h; max response: active compounds read low
Outline: as §1

KB-3-1 = assay: as above; details: Five cell lines viability, CellTiter-Glo ATP luminescence, 48-72 h; max response: active compounds read low
Outline: as §1

NIH3T3 = assay: as above; details: Five cell lines viability, CellTiter-Glo ATP luminescence, 48-72 h; max response: active compounds read low
Outline: as §1

HACAT [2] = assay: qHTS assay to identify novel small-molecules to repurpose for Merkel cell carcinoma treatment (AID 1296009); details: MCC and control cell lines, CellTiter-Glo viability, 72 h; at 44.8 µM (top of the series) unless noted
Outline: (§2)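 Cell viability, measured as CellTiter-Glo luminescence, was normalized between DMSO and no-cell wells. The cells had been exposed to 8- or 11-point compound dilutions for 72 hr at 37 degree celsius.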

HEK293T = assay: as above; details: MCC and control cell lines, CellTiter-Glo viability, 72 h; series mostly up to 44.8 µM
Outline: as §2

MCC-13 = assay: as above; details: MCC and control cell lines, CellTiter-Glo viability, 72 h; series mostly up to 46 µM
Outline: as §2
Further: nearly all actives have a fitted effect of over 60% in size.
On the % scale 0 is the no-effect control and ±100 the full control effect; potency means the concentration at half of the fitted maximal effect.

CC(=O)C1=C(O)C=C2Oc3c(C(C)=O)c(O)c(C)c(O)c3C2(C)C1=O (configuration not stated)
inactive: outcome (CRL-7250) | outcome (HEK293) | outcome (HaCat [1]) | outcome (KB-3-1) | outcome (NIH3T3) | outcome (HACAT [2]) | Potency (HEK293T) | Potency (MCC-13)

NC[C@H]1O[C@H](O[C@H]2[C@@H](O)[C@@H](O[C@H]3O[C@H](CO)[C@@H](O)[C@H](N)[C@@H]3O)[C@H](N)C[C@@H]2N)[C@H](N)C[C@H]1O
inactive: max response (CRL-7250) -1.47% | max response (HEK293) 0.89% | outcome (HaCat [1]) | max response (KB-3-1) 1.19% | max response (NIH3T3) -1.89% | outcome (HACAT [2]) | Potency (MCC-13)

COc1ccc(S(=O)(=O)Nc2cccnc2Nc2ccc(O)cc2)cc1
inactive: max response (HaCat [1]) -5.46%
active: Potency (CRL-7250) 3.66 µM | Potency (HEK293) 0.935 µM | Potency (HaCat [1]) 20.9 µM | Potency (KB-3-1) 332 nM and 820 nM | Potency (MCC-13) 3.72 µM

Nc1nc(=O)n([C@H]2C[C@H](O)[C@@H](CO)O2)cc1F
active: Potency (HEK293) 0.0743 µM | Potency (HaCat [1]) 0.0118 µM | Potency (KB-3-1) 11.8 µM | Potency (NIH3T3) 0.0083 µM
inactive: outcome (CRL-7250)

CNC(=O)c1cccc(-c2ccc3c(N4CCOC[C@H]4C)nc(N4CCOC[C@H]4C)nc3n2)c1
active: Potency (CRL-7250) 0.0469 µM | Potency (HEK293) 0.105 µM | Potency (HaCat [1]) 10.5 µM | Potency (KB-3-1) 0.118 µM | Potency (NIH3T3) 0.418 µM

C=C(C)[C@@H]1CC[C@]2(C)CC[C@]3(C)[C@H](CC[C@@H]4[C@@]5(C)CC[C@H](O)C(C)(C)[C@H]5CC[C@]43C)[C@@H]12
inactive: max response (CRL-7250) -9.28% | outcome (HEK293) | outcome (HaCat [1]) | max response (KB-3-1) 8.9% | outcome (NIH3T3) | outcome (HACAT [2]) | Potency (HEK293T) | Potency (MCC-13)

CCN(CC)Cc1ccc2cc(COC(=O)Nc3ccc(C(=O)NO)cc3)ccc2c1
active: Potency (CRL-7250) 7.43 µM | Potency (HEK293) 0.418 µM | Potency (HaCat [1]) 1.3 µM | Potency (KB-3-1) 1.16 µM | Potency (NIH3T3) 2.31 µM

O=C(O)c1ccc(Nc2ncc3c(n2)-c2ccc(Cl)cc2C(c2c(F)cccc2F)=NC3)cc1
active: Potency (HaCat [1]) 9.2 µM | Potency (KB-3-1) 18.7 µM and 5.8 µM
inactive: max response (CRL-7250) 0.615% | outcome (CRL-7250)

CC(Oc1ccc(O)cc1)(P(=O)(O)O)P(=O)(O)O
inactive: max response (CRL-7250) 3.19% | outcome (HEK293) | outcome (HaCat [1]) | max response (KB-3-1) -8.06% | max response (NIH3T3) -5.52% | outcome (HACAT [2]) | Potency (HEK293T) | Potency (MCC-13)

COc1cc(CCc2cc(NC(=O)c3ccc(N4C[C@@H](C)N[C@@H](C)C4)cc3)n[nH]2)cc(OC)c1
active: Potency (CRL-7250) 4.69 µM and 8.2 µM | Potency (HEK293) 2.96 µM | Potency (KB-3-1) 9.35 µM | Potency (NIH3T3) 10.5 µM | Potency (HEK293T) 14.6 µM
inactive: outcome (HaCat [1]) | outcome (HACAT [2]) | Potency (MCC-13)

O=C(Nc1ccc(Oc2ccnc3[nH]ccc23)c(F)c1)c1cccn(-c2ccc(F)cc2)c1=O
inactive: max response (CRL-7250) -4.56% | max response (HEK293) 2.79% | max response (HaCat [1]) 2.4% | outcome (HaCat [1]) | outcome (KB-3-1) | outcome (NIH3T3) | outcome (HACAT [2]) | Potency (MCC-13)

Nc1ccc(C(=O)Nc2cccc(-c3nc(N4CCOCC4)c4oc5ncccc5c4n3)c2)cn1
active: Potency (HEK293) 3.26 µM | Potency (KB-3-1) 20.6 µM | Potency (NIH3T3) 2.31 µM
inactive: outcome (CRL-7250) | max response (HaCat [1]) -11.9% | outcome (KB-3-1) | Potency (MCC-13)

CCOC(=O)N1CCN([N+]([O-])=NOc2ccc([N+](=O)[O-])cc2[N+](=O)[O-])CC1
inactive: max response (CRL-7250) -5.72% | max response (HaCat [1]) 3.57% | outcome (KB-3-1)
active: Potency (HEK293) 3.72 µM | Potency (NIH3T3) 9.35 µM

CC1(C)[C@H](O[C@H]2O[C@H](C(=O)O)[C@@H](O)[C@H](O)[C@H]2O[C@@H]2O[C@H](C(=O)O)[C@@H](O)[C@H](O)[C@H]2O)CC[C@@]2(C)[C@H]1CC[C@]1(C)[C@H]2C(=O)C=C2[C@H]3C[C@@](C)(C(=O)O)CC[C@]3(C)CC[C@]21C
inactive: max response (CRL-7250) -14.3% | max response (HEK293) 0.699% | outcome (HaCat [1]) | outcome (KB-3-1) | outcome (NIH3T3) | outcome (HACAT [2]) | Potency (MCC-13)

COC(=O)C=CC(=O)OC
inactive: max response (CRL-7250) -5.16% | outcome (HEK293) | outcome (HaCat [1]) | max response (KB-3-1) 7.81% | max response (NIH3T3) -0.0603% | outcome (HACAT [2]) | Potency (HEK293T) | Potency (MCC-13)

CCCc1nc(C(C)(C)O)c(C(=O)O)n1Cc1ccc(-c2ccccc2-c2nn[nH]n2)cc1
inactive: outcome (CRL-7250) | outcome (HEK293) | outcome (HaCat [1]) | max response (KB-3-1) 0.595% | outcome (NIH3T3) | outcome (HACAT [2]) | Potency (HEK293T) | Potency (MCC-13)

COc1ccc(C=Cc2cc(OC)c(OC)c(OC)c2)cc1NC(=O)[C@H](N)CO
inactive: max response (HaCat [1]) 4.22%
active: Potency (CRL-7250) 0.0332 µM | Potency (HEK293) 0.0037 µM | Potency (KB-3-1) 0.003 µM

CC(C=CC=C(C)C=CC1=C(C)CCCC1(C)C)=CC=CC=C(C)C=CC=C(C)C=CC1=C(C)CCCC1(C)C
inactive: max response (CRL-7250) -6.98% | max response (HEK293) -0.757% | outcome (HaCat [1]) | max response (KB-3-1) 8.98% | max response (NIH3T3) -4.98% | outcome (HACAT [2]) | Potency (MCC-13)

Nc1ncn([C@@H]2O[C@H](CO)[C@@H](O)[C@@H]2O)c(=O)n1
inactive: max response (HaCat [1]) -5.4%
active: Potency (CRL-7250) 5.26 µM | Potency (HEK293) 4.18 µM | Potency (KB-3-1) 8.33 µM
